Bioassay records deposited in PubChem BioAssay by National Center for Advancing Translational Sciences (NCATS).
nsP2pro inh: inhibitors of chikungunya virus nsP2 protease; Q8JUX6; Potency, µM (series often up to 24.9 µM), most hits filed as inhibitors; AID 1964107; 31,000 tested, 1.1% active; FRET peptide cleavage, nsP2pro, fluorescence 1 h; note: nearly all actives have a fitted effect of over 60% in size
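Purified recombinant nsP2pro (150 nM final) in 10 mM Tris-HCl pH 8.0 with 0.01% Tween 20 was preincubated 15 min at room temperature with compound (7 concentrations, up to 25 uM). FRET peptide 2 substrate (2.5 uM final) was then added; fluorescence was read after 1 h.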
CHIKV nsP2 cell: secondary cell-based test for CHIKV nsP2 protease inhibitors. shares compounds with nsP2pro inh. cell-based CHIKV nsP2 protease reporter assay. Potency, µM (top dose mostly 51.1 µM), usual class: inhibitors. 450 tested, 10% active; note: nearly all actives have a fitted effect of over 70% in size
Target sequence (Q8JUX6 220-798 limits assumed): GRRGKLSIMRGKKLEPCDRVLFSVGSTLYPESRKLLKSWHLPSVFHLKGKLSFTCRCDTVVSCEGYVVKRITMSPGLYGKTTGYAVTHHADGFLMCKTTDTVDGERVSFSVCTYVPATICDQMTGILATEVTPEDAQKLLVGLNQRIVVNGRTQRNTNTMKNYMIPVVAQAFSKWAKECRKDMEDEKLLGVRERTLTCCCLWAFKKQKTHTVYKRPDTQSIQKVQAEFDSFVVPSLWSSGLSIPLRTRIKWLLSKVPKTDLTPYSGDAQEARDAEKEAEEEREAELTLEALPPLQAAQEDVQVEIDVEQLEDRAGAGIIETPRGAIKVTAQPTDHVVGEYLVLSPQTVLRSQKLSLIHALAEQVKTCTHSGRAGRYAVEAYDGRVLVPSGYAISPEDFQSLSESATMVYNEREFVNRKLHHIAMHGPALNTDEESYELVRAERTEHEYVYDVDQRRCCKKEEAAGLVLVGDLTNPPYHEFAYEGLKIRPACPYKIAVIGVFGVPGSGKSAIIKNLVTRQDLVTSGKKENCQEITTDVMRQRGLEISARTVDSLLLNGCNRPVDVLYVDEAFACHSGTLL
NSP2 full ctr: full-length CHIKV NSP2 protease inhibition, selectivity; 410 tested, 39% active; Full-length CHIKV NSP2 protease enzymatic counterscreen; Potency, µM (titrated, usually from 50.7 µM), most hits filed as inhibitors; shares compounds with nsP2pro inh; note: nearly all actives have a fitted effect of over 65% in size
Furin counter: selectivity counter-screen for CHIKV nsP2 protease inhibitors: human furin; Recombinant human furin enzymatic counterscreen, fluorogenic substrate; AID 1964102; shares compounds with nsP2pro inh; Potency, µM (highest dose often 50.6 µM), usual class: inhibitors; 410 tested, 6% active
NS23 peptide cs: selectivity test for CHIKV nsP2 protease inhibitors: endogenous NS2/3 peptide | shares compounds with nsP2pro inh | Purified CHIKV nsP2 protease, endogenous NS2/3 peptide cleavage | Potency, µM (titrated, usually from 51 µM), actives largely listed as inhibitors | 410 tested, 34% active | AID 1964103; note: nearly all actives have a fitted effect of over 55% in size
Papain counter: inhibits papain in a CHIKV nsP2 protease selectivity counterscreen | Potency, µM (top dose mostly 51 µM), most hits filed as inhibitors | 410 tested, 5% active | purified papain protease activity, enzymatic inhibition | shares compounds with nsP2pro inh
nsP2pro confirm: confirmation of CHIKV nsP2 protease inhibitors. Potency, µM (top dose mostly 25.5 µM), actives largely listed as inhibitors. CHIKV nsP2 protease enzymatic activity, qHTS. shares compounds with nsP2pro inh. AID 1964105. 410 tested, 43% active; note: nearly all actives have a fitted effect of over 75% in size
HCV NS3 4A cs: selectivity counter-screen for CHIKV nsP2 protease inhibitors: HCV NS3/4A; Potency, µM (series often up to 50.9 µM), hits mostly inhibitors; 410 tested, 20% active; shares compounds with nsP2pro inh; HCV NS3/4A protease biochemical counterscreen; AID 1964106; note: nearly all actives have a fitted effect of over 55% in size
Hits are given with their value; - = inactive; ? = inconclusive; . = not tested or not shown. This excerpt belongs to a sample that is enriched for hits. Calls come from the whole dose curve.

SMILES	nsP2pro inh	others
O=C1Nc2ccccc2/C1=C/c1cc(O)ccc1O	7.85µM	CHIKV nsP2 cell=?;NSP2 full ctr=?;Furin counter=?;NS23 peptide cs=23.1µM;Papain counter=-;nsP2pro confirm=7.98µM;HCV NS3 4A cs=10.3µM
COc1ccc(C2CCC(=O)N2Cc2ccc(F)cc2)cc1 (centres undefined)	-
C[C@@H](O)c1ccc(-c2ccc3ncnc(NCc4cccs4)c3c2)o1	-
CC(C)C[C@@H](NC(=O)[C@@H](Cc1ccccc1)NC(=O)[C@H](N)Cc1ccccc1)C(=O)N[C@H](CCCCN)C(=O)N1CCC(N)(C(=O)O)CC1	-
C=C(C)C(=O)OC1CC(CO)CCC/C(CO)=C/C2OC(=O)C(=C)C21 (centres undefined)	-
O=C(/C=C/c1ccc(O)c(O)c1)O[C@@H]1CC(O)(C(=O)O)C[C@@H](OC(=O)/C=C/c2ccc(O)c(O)c2)C1O (some centres undefined)	-
COc1cccc(-c2cc(C3CCN(C(=O)Nc4ccccc4C(F)(F)F)CC3)[nH]n2)c1	-
CCCCN1C(=O)c2ccccc2NC1c1ccc(OC)c(COc2c(C)cc(NC(C)=O)cc2C)c1 (centres undefined)	-
O=C(Nc1ccc(=O)n2c1[C@@H]1C[C@@H](CN(C(=O)COc3ccccc3)C1)C2)c1ccccc1	-
Cc1nn(CCC#N)c(C)c1[C@@H]1C=C[C@@H](NC(=O)c2cccs2)C1	?	CHIKV nsP2 cell=-
COc1ccc(CN(C(=O)COc2ccccc2OC)C2CCS(=O)(=O)C2)cc1 (centres undefined)	-
CC(C)(C)NC(=O)[C@@H]1C[C@@H]2CCCC[C@H]2CN1C[C@@H](O)[C@H](Cc1ccccc1)NC(=O)[C@H](CC(N)=O)NC(=O)c1ccc2ccccc2n1	-
CCCOc1nccnc1NC1CCN(C(=O)c2cccnc2)CC1	-
CN(C)c1cc(N2CCCC(NS(C)(=O)=O)C2)ncn1 (centres undefined)	-
COc1ccc(-c2cc3c(cn2)CN(CCc2ccccc2)CCN3)cc1OC	-
CCCCN1C[C@H](O)[C@@H](O)[C@H](O)[C@H]1CO	-
[2H]C([2H])([2H])C(O)([C@@H](C)/C=C/[C@@H](C)[C@H]1CC[C@H]2/C(=C/C=C3C[C@@H](O)C[C@H](O)C3)CCC[C@]12C)C([2H])([2H])[2H]	-
O=C(O)[C@H]1OC(O)[C@H](O)[C@@H](O)[C@@H]1O (some centres undefined)	-
O=C1c2ccccc2C(=O)c2oc(-c3cccnc3)nc21	3.1µM	CHIKV nsP2 cell=?;NSP2 full ctr=-;Furin counter=-;NS23 peptide cs=?;Papain counter=-;nsP2pro confirm=?;HCV NS3 4A cs=-
Cc1ccc(CNCc2cccn2-c2nnc(N3CCCC3)s2)cc1	-
Cc1cc(NC(=O)Nc2nnc(-c3ccncc3)s2)ccc1F	-
COc1ccccc1OC1(C(=O)O)CCN(Cc2cccnc2)CC1	-
CC(C)N1C[C@@H]2OCC(=O)N(Cc3ccccc3)[C@@H]2C1	-
COc1ccc2nc(-c3cccc(C)c3)sc2c1	-
C[C@]12CCC[C@](C)(C(=O)O)C1CCC13C=C(CO)C(CCC12)C3 (some centres undefined)	-
SMILES	nsP2pro inh	others
CC1(C)O[C@H]2CC(=O)OC[C@@]23C1=C(O)C(=O)[C@]1(C)C3CC[C@@]2(C)[C@H](c3ccoc3)OC(=O)[C@H]3O[C@]321 (some centres undefined)	?	CHIKV nsP2 cell=-;NSP2 full ctr=-;Furin counter=-;NS23 peptide cs=-;Papain counter=-;nsP2pro confirm=-;HCV NS3 4A cs=?
COc1ccc(CCN2CCCC(CN(C)Cc3cnc[nH]3)C2)cc1 (centres undefined)	-
CCn1ncc(CN2CCCCCCNC(=O)[C@@H]3CCC[C@@H]32)c1C	-
COC(=O)c1ccccc1NC(=O)Cn1c(CCC(=O)O)ccc1-c1cccs1	-
Cn1nc(C2CCCC2)cc1NC(=O)C1CC1	-
COC(=O)C1=COC(OC2OC(CO)C(O)C(O)C2O)C2C(C)CC(=O)C12O (centres undefined)	-
C=C1/C(=C\C=C2/CCC[C@@]3(C)C2CC[C@@H]3[C@H](C)/C=C\[C@@H](O)C2CC2)C[C@@H](O)C[C@@H]1O (some centres undefined)	-
NC(=O)OCC(N)Cc1ccccc1 (centres undefined)	-
CN(C)CCc1c[nH]c2ccc(CN3CCN(C)S3(=O)=O)cc12	?	CHIKV nsP2 cell=-;NSP2 full ctr=-;Furin counter=-;NS23 peptide cs=-;Papain counter=-;nsP2pro confirm=-;HCV NS3 4A cs=-
Cn1cnc(CCNc2ncnc3ccc(-c4ccc5c(c4)OCO5)cc23)c1	-
O=C(CSc1oc(-c2ccccc2)nc1S(=O)(=O)c1ccccc1)c1ccccc1	-
CC(C)(C)Nc1nc2cc(Cl)c(Cl)cc2nc1S(C)(=O)=O	-
Cc1ccc(S(=O)(=O)NCCC(=O)Nc2nc(-c3ccccc3)cs2)cc1	-
CC(=O)Nc1cccc2c1c(Sc1ccc(Cl)cc1)c(C)n2CC(=O)O	9.9µM	CHIKV nsP2 cell=-;NSP2 full ctr=-;Furin counter=-;NS23 peptide cs=-;Papain counter=-;nsP2pro confirm=-;HCV NS3 4A cs=-
CC(=O)N1CCCC(c2nn(-c3ccccn3)c(=O)[nH]2)C1 (centres undefined)	-
CC1(C)OC(=O)CC(O)C2(C)C1CC(=O)C1(C)C2C(O)CC2(C)C(c3ccoc3)OC(=O)C3OC321 (centres undefined)	?	CHIKV nsP2 cell=-;NSP2 full ctr=-;Furin counter=-;NS23 peptide cs=-;Papain counter=-;nsP2pro confirm=-;HCV NS3 4A cs=-
C/C=C/[C@@H]1C=C[C@@H]2C[C@H](C)CC[C@H]2[C@]1(C)/C(O)=C1/C(=O)[C@@H](CO)N(C)C1=O	-
CC(C)(O/N=C(\C(=O)N[C@@H]1C(=O)N2C(C(=O)[O-])=C(C[N+]3(CCNC(=O)c4ccc(O)c(O)c4Cl)CCCC3)CS[C@H]12)c1csc(N)n1)C(=O)O	-
O=c1[nH]c(-c2ccc(F)cc2)nc2c1CCN(S(=O)(=O)c1cccs1)C2	-
Cc1oc(-c2ccccc2)nc1CCOc1ccc(CC2C(=O)NOC2=O)cc1 (centres undefined)	-
